# HCV inh – HCV inhibition. Huh7.5.1 HCVcc-Cre infection, luciferase reporter, 44 h. Potency, µM (top dose mostly 41.8 µM), inactives show top-dose activity change, negative = inhibition, most hits filed as inhibitors. 340,000 compounds, 3.4% hits; also: potency is read from the fitted curve at half-maximal effect
#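 Antiviral activity was scored by luciferase reporter output from cells infected with HCVcc-Cre (~0.5 moi) in presence of compound, 44 h infection period, cells seeded 1,000/well 4 h prior.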
# Vaccinia Venus – vaccinia inhibition (Venus reporter); Potency, µM (series often up to 36.5 µM), for inactives: at the highest dose activity change, negative = inhibition, actives largely listed as inhibitors; AID 720580; Vaccinia virus Venus reporter expression, fluorescence; 330,000 compounds, 0.46% hits; calls by dose curve; tested in A549 cells; also: potency is read from the fitted curve at half-maximal effect; nearly all actives have a fitted effect of over 30% in size
# FMDV antiviral – antivirals against foot and mouth disease virus. 410,000 compounds, 1.2% hits. Potency, µM (titrated, usually from 57.9 µM), for the others: top-dose activity change, negative = inhibition, hits mostly inhibitors. FMDV antiviral cell-based qHTS; calls by dose curve; tested in HEK293T cells; also: read-out not given here; potency is read from the fitted curve at half-maximal effect; nearly all actives have a fitted effect of over 45% in size
# HCMV antiviral – human cytomegalovirus inhibition. 410,000 compounds, 4.5% hits. activity change, negative = inhibition, % at 57.5 µM. AID 1259415. HFF cells, HCMV-luciferase reporter, 72 h; active compounds read low; in the data active = activity change below about -60%; inconclusive = no clear call, values can overlap the other calls; inactive = above about -39%
#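 Two-dose cell screen: HFF monolayers treated with compounds and infected with luciferase-expressing HCMV at 1 PFU/cell, 72 h at 37C, then lysed for luciferase measurement.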
# VACV mCherry inh – inhibitors of vaccinia virus infection (mCherry reporter signal) | Vaccinia virus mCherry reporter infection, fluorescence | Potency, µM (top dose mostly 36.5 µM), inactives show at the highest dose activity change, negative = inhibition, usual class: inhibitors | 310,000 compounds, 0.63% hits | AID 720579; calls by dose curve; tested in A549 cells; also: potency is read from the fitted curve at half-maximal effect; nearly all actives have a fitted effect of over 35% in size
# Sm TGR inh – blocks Schistosoma mansoni thioredoxin glutathione reductase; Q962Y6; purified TGR, DTNB reduction, TNB absorbance 405 nm; 360,000 compounds, 3% hits; Potency, µM (titrated, usually from 114 µM), for inactives: top-dose activity change, negative = inhibition, usual class: inhibitors; also: potency is read from the fitted curve at half-maximal effect; nearly all actives have a fitted effect of over 60% in size
#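 First, TGR (20 nM dispensed) and NADPH were mixed with compound. Second, a 15 min room-temperature incubation followed. Third, further NADPH and then DTNB were added to start the reaction. Finally, TNB absorbance was monitored kinetically.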
# The depositor's hits bear a star; i = inactive; ? = inconclusive; · = not tested or not shown; ! = not active in a repeat; [ ] = dose if it differs, or a comment. Rows were chosen to be rich in hits. Some 9.3% of all compounds tested hit in one or more screens of this group. Unless noted, calls follow the shape of the dose curve; as a rule, active = well fitted curve in the direction sought with a large enough effect; inconclusive = small, poorly fitted or top-dose-only effect, or another doubt; inactive = no such curve, though single readings can be large; an effect the other way counts as inactive or inconclusive. % is scaled to controls: 0 for no effect and ±100 for the full control effect.
SMILES,HCV inh,Vaccinia Venus,FMDV antiviral,HCMV antiviral,VACV mCherry inh,Sm TGR inh
COc1ccc(Br)cc1CNC(=O)c1ccc2c(c1)nc1n2CCCCC1,·,-8.8%,5.2%,-60.1*,-20.0%,11.6%
COc1ccccc1N1CCN(C2=Nc3cccc4cccc2c34)CC1,12.6µM*,-7.4%,-32.3%,-6.4,-9.2%,13.1%
O=C1NC(C(=O)O)=CC(c2cccc(Cl)c2Cl)N1 (stereo not given),16.1%,-6.2%,-14.1%,-5.1,i,-14.0%
COc1cc(/C=C/c2ccccc2)cc(OC)c1,?,0.6%,0.3%,46.4,-4.8%,·
CCc1cc(-c2cnnn2Cc2ccc3ccccc3c2)ccc1-c1cn(CC(C)C)nn1,·,?,?,-21.1,?,·
N#Cc1ccc(CN2CCC3(CC2)CCN(C(=O)c2ccncc2)CC3)cc1,·,·,-16.3%,·,·,·
CSc1nc(N(C)NC(=O)c2ccc(Cl)cc2)c2ccccc2n1,?,?,0.0%,-65.4*,-19.1%,3.8%
FC(F)(F)c1ccc(C2[C@H]3CN(Cc4ccc(-c5ccccc5)cc4)[C@H](c4ccccc4)C34CC2(c2ccccc2)C4)cc1 (stereo not given in full),-1.6%[8.37 µM],10.9%,-6.1%,17.3,-8.4%,50.1µM*
CC1(C)CC(=O)C(=C2SCCCS2)C(=O)C1,11.6%,-8.9%,-7.0%,15.1,-12.2%,-2.2%
C#CCOc1ccc(/C=C2\SC(=S)N(Cc3cccnc3)C2=O)cc1,-8.0%,2.5%,17.9%,-73.2*,-4.7%,-4.9%
O=[N+]([O-])c1ccc(Cl)c(S(=O)(=O)/N=C(/c2ccccc2)N2CCOCC2)c1,4.3%,-1.2%,-8.3%,-104.7*,?,0.1%
Cc1ccc2oc(C(=O)Nc3sc4c(c3C(=O)NCc3cccnc3)CCCC4)cc(=O)c2c1,·,2.1%,-6.0%,22.4,10.2%,-2.8%
COc1ccc(S(=O)(=O)N2CCCCCC2)cc1C(=O)N(C)Cc1ccc(C)cc1,?,-25.8%,-24.3%,-35.6,?,4.1%
COc1cc(S(=O)(=O)Nc2ccc(C)cc2)ccc1NC(=O)c1ccncc1,-0.8%,-21.8%,35.3%,-19.1,-7.7%,-14.7%
CCOC(=O)c1cc2c(=O)n3ccccc3nc2n(Cc2ccco2)c1=NC(=O)c1cccnc1,1.6%,-10.9%,-1.6%,-15.9,-13.9%,22.4µM*
O=C(NCC(c1ccco1)N1CCc2ccccc2C1)c1cccc([N+](=O)[O-])c1 (stereo not given),1.5%,-12.5%,-20.9%,-23.4,i,39.8µM*
Cc1ccc(CSc2ncc(Cl)c(C(=O)NCc3ccccc3)n2)cc1,·,-11.8%,-22.6%,92.4,-19.5%,2.5%
O=C(O)c1cccc(CSc2nc(-c3ccc(Cl)cc3)cc(C(F)(F)F)n2)c1,-8.7%,·,2.8%,-25.2,·,15.1%
Cc1nc2sc(C(c3ccco3)N3CCC(C)CC3)c(O)n2n1 (stereo not given),1.4%,3.4%,-15.9%,27.3,i,44.7µM*
COc1ccc(NC(=O)C2C3C=CC(O3)C2C(=O)O)cc1 (stereo not given),-8.1%,·,4.5%,19.4,·,44.7µM*
CC(=O)N1CCn2c3c(c(=O)c4cc(C)ccc42)CCC31 (stereo not given),-5.3%,-1.7%,-8.4%,-8.8,-13.6%,20µM*
C[C@@H](NC(=O)c1nc[nH]c1C(=O)NCCCCCNC(=O)OC(C)(C)C)c1ccccc1,?,?,-8.6%,1.2,-6.9%,·
CCc1cc(Cn2nc(-c3ccccc3)cc2C(=O)NCc2cccc(C(F)(F)F)c2)on1,?,-9.3%,-16.9%,17.1,i,0.2%
Cc1nc2ccc(S(=O)(=O)NC(C(=O)NCc3ccco3)C(C)C)cc2s1 (stereo not given),5.4%,2.3%,-16.7%,-64.5*,-6.1%,-12.5%
CC1CC2(CCCC2)Nc2ccc(F)cc21 (stereo not given),12.0%,·,-11.5%,?,·,39.8µM*
SMILES,HCV inh,Vaccinia Venus,FMDV antiviral,HCMV antiviral,VACV mCherry inh,Sm TGR inh
O=C(CCN1C(=O)c2ccccc2C1=O)C1=NN[C@@H]2C(=O)N(c3cccc(Cl)c3)C(=O)[C@H]12,8.9%,-10.6%,-8.2%,-7.7,-15.9%,9.1%
COc1ccc(-c2csc(NC(=O)c3c(C)noc3C)n2)cc1,?,·,-26.0%,-11.7,·,-3.2%
C=CC[n+]1ccnc2ccccc21,·,3.6%,·,·,21.3%,·
CC1C(=O)N2CCCc3cc(S(=O)(=O)N(C)Cc4ccccc4)cc1c32 (stereo not given),8.2%,·,-6.7%,?,·,9.6%
COc1ccc(-c2cn3c(n2)sc2cc(C(=O)NCCCN4CCN(C)CC4)ccc23)cc1,·,?,15.6%,·,?,?
COC(=O)COc1cccc(/C=N/NC(=O)CCSc2ccccc2)c1,-5.2%,0.9%,-11.0%,-26.3,-3.4%,26.1%
CCOc1ccc(N=Nc2c(C)noc2C)cc1,5.4%,-12.6%,-2.8%,12.8,i,-2.1%
COc1ccc(C(=O)NNC(=O)c2ccc(C(C)(C)C)cc2)cc1,-1.3%,-4.7%,6.2%,-3.5,i,-5.2%
Cc1ccc(-c2sc(-c3cccnc3)nc2CC(=O)O)cc1,10.2%,-3.4%,-4.2%,-35.3,i,39.8µM*
COc1ccccc1NC(=O)c1cc2cc(Br)ccc2cc1O,11.2µM*,·,?,-28.9,·,6.8%
O=C(c1nnsc1S(=O)c1ccc(Cl)cc1)N1CCOCC1 (stereo not given),?,?,35.5µM*,-98.1*,?,2.51µM*
CC(C)NC(=NCc1ccc(Cl)cc1Cl)Nc1ccccc1,?,·,-29.9%,-101.0*,·,-0.1%
COc1cccc(C2=NCCc3cc4c(cc32)OCO4)c1OC,34.5%,-9.0%,-13.8%,-3.7,-17.1%,-0.3%
COc1ccc(-c2nnc(NC(=O)CSc3ccc(Cl)cc3)s2)cc1OC,2.2%,-13.0%,1.7%,-31.3,-16.2%,1.7%
COCCCNC(=O)c1ccc(Cn2c(=O)c3ccccc3n(Cc3ccccc3C)c2=O)cc1,?,?,-2.7%,-95.5*!,?,-2.7%
COC(=O)C(Cc1ccc(O)cc1)NC(=O)Cn1cc(C)c(=O)[nH]c1=O (stereo not given),?,8.5%,-19.8%,-13.1,i,·
CC1=CC(C)(C)N(C(=O)Nc2ccccc2)c2ccccc21,-1.1%,-13.2%,-8.0%,-33.4,-59.0%,?
CCOC(=O)C1CCN(C(=O)c2c(C)oc3c2C(=O)c2ccccc2C3=O)CC1,-13.2%,14.1µM*,28.2µM*,-2.1,14.1µM*,-25.4%
Cc1ccc(Nc2ccc(N3CCN(C(=O)c4cccc([N+](=O)[O-])c4)CC3)nn2)cc1,·,-23.8%,-8.2%,-61.7*,?,4.3%
CCOC(=O)C1=C(C)OC(N)=C(C#N)C1c1cccs1 (stereo not given),3.9%,-1.2%,-18.4%,-12.1,-9.4%,?
O=c1c2cc3c(nc2ncn1Cc1ccc(Cl)cc1)CCCC3,·,-15.3%,21.8%,29.0,-24.6%[7.34 µM],?

# Source: PubChem
